# Measurements taken from PubChem BioAssay.
# Values without a mark were called inactive. Where a call stands in place of a potency, no number is given. For some assays here: Potency and affinity values are given separately. Calls of active or inactive are those of the source. Unless noted, the rule behind the calls is not given here.
# Experiments:
# [1] = antimalarial activity against Dd2 strain (AID 2302;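 active = growth inhibition above 50% at the single 2 µM test dose, taken to imply half-maximal potency below 2 µM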); settings: P. falciparum Dd2 in RBCs, LDH growth readout, 72 h; at 2 µM; stronger effect = higher value
# [2] = human hepatoma cell viability loss – ATP luminescence, cytotoxicity control for P. falciparum antimalarial project, primary screen (AID 2303;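 active = inhibition above 50%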); settings: HepG2 viability, 24-48 h, at 10 µM, stronger effect = higher value
# [3] = molecular target: L-lactate dehydrogenase (Plasmodium falciparum (isolate CDC / Honduras)) (UniProt Q27743); assay: PfLDH activity inhibition – cell lysate, 3D7 strain, counter-screen for P. falciparum growth inhibition project (AID 2304); settings: P. falciparum 3D7 crude extract, LDH APAD/NBT absorbance; at 2 µM; stronger effect = higher value
# [4] = inhibition of 3D7 malaria parasite growth – strain 3D7 (AID 2306); settings: P. falciparum 3D7 erythrocytic growth, LDH absorbance, 72 h; at 2 µM; stronger effect = higher value
# [5] = molecular target: Calcium-dependent protein kinase 1 (Plasmodium falciparum (isolate 3D7)) (UniProt P62344); assay: PfCDPK1 kinase inhibitors, biochemical, TCAMS library (AID 1159585; cut-off not given, nearly all actives have IC50 up to about 0.98 µM;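 note: inhibitors leave more ATP so luminescence rises with inhibition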); settings: recombinant PfCDPK1, Kinase-Glo ATP depletion luminescence
# [6] = molecular target: Plasmodium falciparum protein kinase 6 (PK6, PF3D7_1337100) (UniProt Q8IDW1); assay: PfPK6 kinase inhibitors, biochemical, TCAMS library (AID 1159586); settings: recombinant PfPK6, Kinase-Glo ATP depletion luminescence
# [7] = molecular target: Protein kinase 7 (PK7), Plasmodium falciparum 3D7 (PF3D7_0213400) (UniProt Q7YTF7); assay: inhibition of Plasmodium PK7 catalytic activity – biochemical, TCAMS antimalarial set, Kinase-Glo luminescence (AID 1159587); settings: recombinant PfPK7, Kinase-Glo ATP depletion luminescence
# [8] = molecular target: Calcium-dependent protein kinase 4 (Plasmodium falciparum (isolate 3D7)) (UniProt Q8IBS5); assay: PfCDPK4 kinase inhibitors, biochemical, TCAMS library (AID 1159588; cut-off not given, nearly all actives have IC50 up to about 0.91 µM); settings: recombinant PfCDPK4, Kinase-Glo ATP depletion luminescence
# Sequence of Calcium-dependent protein kinase 4 (Plasmodium falciparum (isolate 3D7)) (Q8IBS5 whole entry, looked up): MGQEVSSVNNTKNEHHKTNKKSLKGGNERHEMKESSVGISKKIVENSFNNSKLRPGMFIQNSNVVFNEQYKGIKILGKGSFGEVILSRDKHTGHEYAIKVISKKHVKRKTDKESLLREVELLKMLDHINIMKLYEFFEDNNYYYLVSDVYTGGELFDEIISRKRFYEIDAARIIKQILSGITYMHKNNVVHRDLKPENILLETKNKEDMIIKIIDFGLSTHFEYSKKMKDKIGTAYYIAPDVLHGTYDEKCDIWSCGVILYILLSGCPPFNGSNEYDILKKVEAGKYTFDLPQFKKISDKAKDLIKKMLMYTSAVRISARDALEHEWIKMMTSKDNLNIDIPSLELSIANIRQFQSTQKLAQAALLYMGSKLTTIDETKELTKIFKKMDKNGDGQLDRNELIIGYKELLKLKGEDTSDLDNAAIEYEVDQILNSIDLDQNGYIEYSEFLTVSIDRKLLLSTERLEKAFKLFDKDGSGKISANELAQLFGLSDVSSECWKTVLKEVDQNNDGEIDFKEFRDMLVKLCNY
# Sequence of Protein kinase 7 (PK7), Plasmodium falciparum 3D7 (PF3D7_0213400) (Q7YTF7 1-343): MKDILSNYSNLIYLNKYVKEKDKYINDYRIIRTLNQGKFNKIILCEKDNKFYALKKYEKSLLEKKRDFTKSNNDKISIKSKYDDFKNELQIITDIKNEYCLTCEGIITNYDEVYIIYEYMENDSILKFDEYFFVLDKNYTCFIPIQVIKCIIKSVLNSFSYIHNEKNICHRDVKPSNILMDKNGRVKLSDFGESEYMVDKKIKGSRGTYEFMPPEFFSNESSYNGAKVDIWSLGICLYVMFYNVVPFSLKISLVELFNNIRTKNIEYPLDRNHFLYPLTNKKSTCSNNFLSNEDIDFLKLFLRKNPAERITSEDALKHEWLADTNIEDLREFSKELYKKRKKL
# Sequence of Plasmodium falciparum protein kinase 6 (PK6, PF3D7_1337100) (Q8IDW1 1-305): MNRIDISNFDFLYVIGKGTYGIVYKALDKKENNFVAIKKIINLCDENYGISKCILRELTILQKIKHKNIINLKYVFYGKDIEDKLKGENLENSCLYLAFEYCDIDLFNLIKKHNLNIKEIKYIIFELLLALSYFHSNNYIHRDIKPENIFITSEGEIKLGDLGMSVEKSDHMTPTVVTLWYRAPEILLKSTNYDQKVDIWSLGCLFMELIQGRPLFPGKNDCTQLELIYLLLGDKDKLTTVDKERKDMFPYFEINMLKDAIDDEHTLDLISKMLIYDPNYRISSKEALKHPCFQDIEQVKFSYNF
# Sequence of L-lactate dehydrogenase (Plasmodium falciparum (isolate CDC / Honduras)) (Q27743 whole entry, looked up): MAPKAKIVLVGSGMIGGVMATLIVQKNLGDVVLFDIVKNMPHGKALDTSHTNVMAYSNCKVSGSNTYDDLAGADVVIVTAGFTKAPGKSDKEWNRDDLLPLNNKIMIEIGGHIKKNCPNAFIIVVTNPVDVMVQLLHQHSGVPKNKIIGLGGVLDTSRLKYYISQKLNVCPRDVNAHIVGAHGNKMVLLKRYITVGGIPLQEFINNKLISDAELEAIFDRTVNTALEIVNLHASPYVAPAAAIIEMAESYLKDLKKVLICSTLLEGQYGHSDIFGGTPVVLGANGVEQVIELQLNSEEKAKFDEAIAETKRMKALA
# Sequence of Calcium-dependent protein kinase 1 (Plasmodium falciparum (isolate 3D7)) (P62344 whole entry, looked up): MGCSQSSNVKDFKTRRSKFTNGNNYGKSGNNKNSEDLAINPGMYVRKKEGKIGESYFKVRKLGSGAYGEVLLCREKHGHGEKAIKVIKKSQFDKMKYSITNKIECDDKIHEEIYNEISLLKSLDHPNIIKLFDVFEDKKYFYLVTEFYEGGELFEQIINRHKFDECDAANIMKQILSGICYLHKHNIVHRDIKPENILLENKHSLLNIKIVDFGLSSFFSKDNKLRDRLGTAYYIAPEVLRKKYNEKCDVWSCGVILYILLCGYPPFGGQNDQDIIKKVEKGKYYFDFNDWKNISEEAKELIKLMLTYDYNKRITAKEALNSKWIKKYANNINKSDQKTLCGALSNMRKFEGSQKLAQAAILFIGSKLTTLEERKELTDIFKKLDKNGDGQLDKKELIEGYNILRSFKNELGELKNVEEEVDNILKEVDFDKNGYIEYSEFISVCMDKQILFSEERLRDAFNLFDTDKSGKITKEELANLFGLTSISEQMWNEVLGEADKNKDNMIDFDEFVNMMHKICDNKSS
SMILES,growth inhibition [1],inhibition [2],inhibition [3],growth inhibition [4],outcome [5],outcome [6],outcome [7],outcome [8]
COc1ccc(C(C(=O)NC2CCN(C[C@H](O)c3ccnc4ccc(OC)cc34)CC2)N2CCN(c3ccc(F)cc3)CC2)cc1 (stereo not given in full),86% (active),16%,-6%,97% (active),inactive,inactive,inactive,inactive
CCC(=Cc1cccc([N+](=O)[O-])c1)C(=O)NCC1CCN(c2nc(N)c3cc(OC)c(OC)cc3n2)CC1,62% (active),25%,6%,101% (active),inactive,inactive,inactive,inactive
COc1ccc(CCN(C)CCCCc2ccc(NC(=O)c3cccc4c(=O)c5cc(F)ccc5sc34)cc2)cc1OC,49%,98% (active),0%,96% (active),inactive,inactive,inactive,inactive
COc1ccc2nc3cc(Cl)ccc3c(NCCO)c2c1,93% (active),12%,9%,101% (active),inactive,inactive,inactive,inactive
COc1ccccc1CCC(C)(C)NC(=O)CC(CCc1ccccc1)Nc1ccc(C#N)c2ccccc12 (stereo not given),65% (active),6%,0%,94% (active),inactive,inactive,inactive,inactive
COc1ccccc1-c1[nH]c2ccccc2c1CN1CCC(c2c(C)cccc2C)CC1,13%,49%,3%,96% (active),inactive,inactive,inactive,inactive
FC(F)(F)c1ccc2c(NCCNc3ccnc4cc(C(F)(F)F)ccc34)ccnc2c1,100% (active),21%,1%,101% (active),inactive,inactive,inactive,inactive
COc1ccccc1CN1CCC(CNC(=O)c2cc(-c3ccc(N(C)C)cc3)cs2)C1 (stereo not given),16%,17%,-5%,82% (active),inactive,inactive,inactive,inactive
Cc1ccc(C(=O)Nc2ccc(OC3CCN(CCC(C)C)C3)c(Cl)c2)cc1 (stereo not given),38%,63% (active),0%,83% (active),inactive,inactive,inactive,inactive
COc1cc(C)nc2ccc(NC(=O)COCC(=O)Nc3ccc4nc(C)cc(OC)c4c3)cc12,41%,67% (active),7%,100% (active),inactive,inactive,inactive,inactive
COc1ccc2nccc(N3CCCN(CCNS(=O)(=O)c4ccc5c(c4)NC(=O)CS5)CC3)c2n1,15%,-2%,-9%,97% (active),inactive,inactive,inactive,inactive
CCOc1cc(C(=O)NC2CCN(Cc3ccccc3)C2)ccc1-c1nc2ccc(Cl)cc2[nH]1 (stereo not given),60% (active),7%,6%,98% (active),inactive,inactive,inactive,inactive
FC(F)(F)COc1ccc2ccccc2c1CNCCCCCCNCc1c(OCC(F)(F)F)ccc2ccccc12,95% (active),99% (active),2%,101% (active),inactive,inactive,inactive,inactive
O=C(Nc1ccc(N2CCCCC2)c(Cl)c1)c1ncn[nH]1,93% (active),-4%,-6%,93% (active),inactive,inactive,inactive,inactive
Cc1ccccc1CNC(=O)Nc1cccc(-c2csc(N=C(N)N)n2)c1,14%,2%,-2%,99% (active),inactive,inactive,inactive,inactive
Cc1cccc2[nH]c(-c3cccc(-c4cccc(NC(=O)C(C)CN5CCN(C)CC5)c4)c3)nc12 (stereo not given),99% (active),17%,1%,99% (active),inactive,inactive,inactive,inactive
Nc1c(Cl)cc(C(O)CNCCCCCOCCc2ccc3occc3c2)cc1Cl (stereo not given),74% (active),-2%,-1%,99% (active),inactive,inactive,inactive,inactive
C=C1C[C@@H](n2cnc3c(NC(=O)c4ccccc4)ncnc32)[C@@H](F)[C@@H]1OC(c1ccccc1)(c1ccccc1)c1ccccc1,97% (active),16%,-5%,98% (active),inactive,inactive,inactive,inactive
O=C(NCCCN1CCC(N2CCCCC2)CC1)c1ccc(N2CCOc3ccccc32)s1,12%,37%,4%,101% (active),inactive,inactive,inactive,inactive
O=C(Nc1ccccc1Cl)N(Cc1cc(Cl)cc(Cl)c1)CC(O)COc1ccc(Cl)c(F)c1 (stereo not given),17%,0%,4%,93% (active),inactive,inactive,inactive,inactive

SMILES,growth inhibition [1],inhibition [2],inhibition [3],growth inhibition [4],outcome [5],outcome [6],outcome [7],outcome [8]
COc1cccc(CN2CCCN(Cc3cccc(NC(=O)c4cc5ccccc5s4)c3)CC2)c1,16%,17%,-9%,89% (active),inactive,inactive,inactive,inactive
CCCc1ccc(C(=O)N2[C@@H](c3nccs3)[C@@H](C(N)=O)C[C@@]2(CC(C)C)C(=O)O)cc1,80% (active),16%,1%,94% (active),inactive,inactive,inactive,inactive
CC(CN1CCN(C)CC1)C(=O)Nc1ccc(-c2ccc(-c3nc4ccccc4[nH]3)cc2)cc1 (stereo not given),87% (active),13%,4%,92% (active),inactive,inactive,inactive,inactive
Cc1cc2nc(-c3ccc(/C=C/C(=O)NCCCc4ccccc4)cc3)[nH]c2cc1C,13%,15%,-4%,96% (active),inactive,inactive,inactive,inactive
CC1(CCN2CCC(c3c[nH]c4cnccc34)CC2)CCCc2c(Br)cccc2C1=O (stereo not given),66% (active),14%,3%,101% (active),inactive,inactive,inactive,inactive
COc1ccc2nccc([C@@H](O)CN3CCC(NC(=O)C(=Cc4ccc(Cl)cc4Cl)c4ccc(-c5ccccc5)cc4)CC3)c2c1,98% (active),1%,-2%,100% (active),inactive,inactive,inactive,inactive
Cc1cc([N+](=O)[O-])ccc1NC(=O)Nc1cccc(C(F)(F)F)c1,100% (active),15%,-1%,102% (active),inactive,inactive,inactive,inactive
CS(=O)(=O)CCNCc1nc(-c2ccc3c(Nc4ccc(Oc5ccccn5)cc4)ccnc3c2)cs1,89% (active),9%,-1%,100% (active),inactive,inactive,inactive,inactive
CCN(CC)CCCNc1nccc(N2CCc3ncnc(Nc4ccc(OCc5cccc(F)c5)c(Cl)c4)c3C2)n1,95% (active),100% (active),7%,101% (active),inactive,inactive,inactive,inactive
CC(=O)Nc1cccc(NC(=O)CSc2ccc(-c3nc4ccccc4[nH]3)cn2)c1,73% (active),22%,-4%,97% (active),inactive,inactive,inactive,inactive
Cc1nnc2c(N(C(=O)NCCc3ccccc3)C(=O)NCCc3ccccc3)cc3cc(Cl)ccc3n12,34%,0%,-5%,91% (active),inactive,inactive,inactive,inactive
O=C(/C=C/c1ccc(Cl)c(Cl)c1)NCCCCN1CCCN(C(=O)Nc2ccc(Cl)c(Cl)c2)CC1,1%,22%,3%,96% (active),inactive,inactive,inactive,inactive
Cc1cc(F)ccc1[C@H]1CNCCN1C(=O)N(C)[C@@H](C)c1cc(C(F)(F)F)cc(C(F)(F)F)c1,99% (active),20%,1%,100% (active),inactive,inactive,inactive,inactive
O=C(Nc1ccc(Cl)cc1)Nc1cccc(-c2cc(CNCCc3ccccc3)oc2-c2ccncc2)c1,92% (active),40%,1%,101% (active),inactive,inactive,inactive,inactive
Cc1nc2c(Nc3nc(-c4ccncc4)cs3)ncnc2n1-c1ccccc1Cl,96% (active),14%,0%,97% (active),inactive,inactive,inactive,inactive
CC(=O)Nc1ccc(CN(Cc2ccc(F)cc2)Cc2ccc3c(c2)OCO3)cc1,87% (active),3%,6%,91% (active),inactive,inactive,inactive,inactive
COc1cc2nc(N[C@@H](CO)c3ccccc3)nc(NCc3ccccc3)c2cc1OC,71% (active),6%,1%,101% (active),inactive,inactive,inactive,inactive
COc1ccccc1N1CCN(CCCCNC(=O)c2ccc(NC(=O)c3ccc4ccccc4c3)cc2)CC1,18%,16%,1%,97% (active),inactive,inactive,inactive,inactive
COc1cc(F)c2ncc(Cl)c(CCN3CCC(NCc4cc5c(cn4)OCCO5)CC3)c2c1,57% (active),2%,-1%,89% (active),inactive,inactive,inactive,inactive
CC(CN1CCN(C)CC1)C(=O)Nc1ccc(-c2ccc(-c3nc4ccc(C(F)(F)F)cc4[nH]3)cc2)cc1 (stereo not given),100% (active),19%,-8%,101% (active),inactive,inactive,inactive,inactive
